Consider 1 sequence from paper PMC7862700, “An all-to-all approach to the identification of sequence-specific readers for epigenetic DNA modifications on cytosine”.

Assay in all cases: DAPPL (digital affinity profiling via proximity ligation, sequencing); 10 mM Tris-HCl pH 7.5, 50 mM NaCl, 1 mM DTT, 4% glycerol, room temperature, 30 min; GST-TFs on glutathione beads, 16-mer random dsDNA library, 0.1% formaldehyde crosslink after washing; high values mean tight binding
For experiment [1], the target named is T1, FEV (Homo sapiens, UniProt Q99581 1-238).
T1 sequence: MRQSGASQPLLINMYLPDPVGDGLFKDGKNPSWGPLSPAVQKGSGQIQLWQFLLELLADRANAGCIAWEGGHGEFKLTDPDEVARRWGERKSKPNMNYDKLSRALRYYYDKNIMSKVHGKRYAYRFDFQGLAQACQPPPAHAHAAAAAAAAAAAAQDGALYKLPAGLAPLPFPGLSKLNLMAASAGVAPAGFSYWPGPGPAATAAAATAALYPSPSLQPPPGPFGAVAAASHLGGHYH
The following applies: protein: recombinant; tags: N-terminal GST; dsDNA, one strand shown. In a few lines:
(§1)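 Binding signal is given per hexamer as its read frequency for a factor divided by its frequency in the tag-only sample. GST-fused human transcription factors were expressed in yeast, captured on glutathione beads, barcoded with DNA and pooled with that sample, then incubated with 200 nmole of a 16-mer random double-stranded DNA library in Tris/NaCl/DTT/glycerol buffer for 30 min at room temperature. The pools were then washed, crosslinked, proximity-ligated, amplified by PCR and sequenced on an Illumina NextSeq500.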

Experiment [2] deals with ETV5 (Homo sapiens, UniProt P41161 1-510). Conditions: protein: recombinant; tags: N-terminal GST; dsDNA, one strand shown. The gist of the method:
as §1

For experiment [3], the target named is HSF1 (Homo sapiens, UniProt Q00613 1-529). Conditions: protein: recombinant; tags: N-terminal GST; chain copies: 3; dsDNA, one strand shown. In a few lines:
as §1

In experiment [4] the target is T2, SPIC (Homo sapiens, UniProt Q8N5J4 1-248).
T2 sequence: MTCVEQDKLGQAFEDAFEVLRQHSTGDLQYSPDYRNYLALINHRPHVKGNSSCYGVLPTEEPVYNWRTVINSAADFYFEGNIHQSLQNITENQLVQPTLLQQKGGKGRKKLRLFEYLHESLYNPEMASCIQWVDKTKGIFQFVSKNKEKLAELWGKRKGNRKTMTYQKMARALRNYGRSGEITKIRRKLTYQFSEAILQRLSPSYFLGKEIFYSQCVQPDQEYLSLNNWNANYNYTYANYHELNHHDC
Conditions: protein: recombinant; tags: N-terminal GST; dsDNA, one strand shown. The gist of the method:
as §1

In experiment [5] the target is ELF4 (Homo sapiens, UniProt Q99607 1-663). Conditions: protein: recombinant; tags: N-terminal GST; dsDNA, one strand shown. In a few lines:
as §1

Experiment [6] addresses T3, ELK4 (Homo sapiens, UniProt P28324-2 1-405).
T3 sequence: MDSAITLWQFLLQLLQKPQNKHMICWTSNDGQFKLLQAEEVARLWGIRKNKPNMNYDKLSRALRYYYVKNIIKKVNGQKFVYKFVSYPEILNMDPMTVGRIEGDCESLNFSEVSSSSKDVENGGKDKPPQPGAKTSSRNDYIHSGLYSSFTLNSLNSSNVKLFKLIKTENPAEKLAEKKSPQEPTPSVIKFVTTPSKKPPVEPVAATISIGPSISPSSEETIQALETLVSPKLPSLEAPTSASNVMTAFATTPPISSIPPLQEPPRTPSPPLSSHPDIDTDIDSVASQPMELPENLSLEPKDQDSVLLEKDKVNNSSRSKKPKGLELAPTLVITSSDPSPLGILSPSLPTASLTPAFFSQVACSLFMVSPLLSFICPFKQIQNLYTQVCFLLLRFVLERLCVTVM
Conditions: protein: recombinant; tags: N-terminal GST; dsDNA, one strand shown. The gist of the method: as §1

Experiment [7] has as its target T4, ETV2 (Homo sapiens, UniProt O00321 1-342).
T4 sequence: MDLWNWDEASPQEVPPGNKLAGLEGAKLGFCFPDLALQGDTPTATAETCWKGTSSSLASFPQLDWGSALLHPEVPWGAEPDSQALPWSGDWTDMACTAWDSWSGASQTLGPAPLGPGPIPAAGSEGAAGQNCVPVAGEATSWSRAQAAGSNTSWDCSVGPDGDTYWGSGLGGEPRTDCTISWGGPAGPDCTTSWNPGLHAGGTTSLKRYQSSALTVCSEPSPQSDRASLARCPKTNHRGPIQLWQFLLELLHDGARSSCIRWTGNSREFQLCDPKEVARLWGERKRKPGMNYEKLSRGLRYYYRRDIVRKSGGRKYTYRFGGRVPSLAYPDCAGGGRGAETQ
The following applies: protein: recombinant; tags: N-terminal GST; dsDNA, one strand shown. The gist of the method: as §1

In experiment [8] the target is T5, ELF3 (Homo sapiens, UniProt P78545 1-371).
T5 sequence: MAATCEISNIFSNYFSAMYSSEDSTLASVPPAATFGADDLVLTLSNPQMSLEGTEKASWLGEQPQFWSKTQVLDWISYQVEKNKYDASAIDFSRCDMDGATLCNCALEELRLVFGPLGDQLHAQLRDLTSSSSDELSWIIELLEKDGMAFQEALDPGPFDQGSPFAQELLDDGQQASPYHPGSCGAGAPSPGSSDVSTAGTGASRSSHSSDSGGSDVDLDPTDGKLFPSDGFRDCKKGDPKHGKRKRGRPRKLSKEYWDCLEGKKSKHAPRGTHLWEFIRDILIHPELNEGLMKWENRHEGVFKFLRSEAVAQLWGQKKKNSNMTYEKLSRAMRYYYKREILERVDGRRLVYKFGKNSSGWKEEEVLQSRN
Conditions: protein: recombinant; tags: N-terminal GST; dsDNA, one strand shown. The gist of the method:
as §1

The target in experiment [9] is CRX (Homo sapiens, UniProt O43186 1-299). The following applies: protein: recombinant; tags: N-terminal GST; dsDNA, one strand shown. In a few lines: as §1
Chain of CRX (O43186 whole entry): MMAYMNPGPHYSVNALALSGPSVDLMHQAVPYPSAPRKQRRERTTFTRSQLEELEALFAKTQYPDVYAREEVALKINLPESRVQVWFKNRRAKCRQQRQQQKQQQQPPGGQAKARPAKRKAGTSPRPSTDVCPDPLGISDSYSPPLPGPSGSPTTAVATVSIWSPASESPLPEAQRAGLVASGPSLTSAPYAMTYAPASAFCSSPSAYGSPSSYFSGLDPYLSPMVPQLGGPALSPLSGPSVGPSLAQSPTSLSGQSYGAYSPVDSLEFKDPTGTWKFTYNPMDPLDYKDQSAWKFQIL
The target of experiment [10] is ETV1 (Homo sapiens, UniProt P50549 1-477). Conditions: protein: recombinant; tags: N-terminal GST; dsDNA, one strand shown. In a few lines:
as §1

Experiment [11] deals with T6, ERF (Homo sapiens, UniProt P50548 1-548).
T6 sequence: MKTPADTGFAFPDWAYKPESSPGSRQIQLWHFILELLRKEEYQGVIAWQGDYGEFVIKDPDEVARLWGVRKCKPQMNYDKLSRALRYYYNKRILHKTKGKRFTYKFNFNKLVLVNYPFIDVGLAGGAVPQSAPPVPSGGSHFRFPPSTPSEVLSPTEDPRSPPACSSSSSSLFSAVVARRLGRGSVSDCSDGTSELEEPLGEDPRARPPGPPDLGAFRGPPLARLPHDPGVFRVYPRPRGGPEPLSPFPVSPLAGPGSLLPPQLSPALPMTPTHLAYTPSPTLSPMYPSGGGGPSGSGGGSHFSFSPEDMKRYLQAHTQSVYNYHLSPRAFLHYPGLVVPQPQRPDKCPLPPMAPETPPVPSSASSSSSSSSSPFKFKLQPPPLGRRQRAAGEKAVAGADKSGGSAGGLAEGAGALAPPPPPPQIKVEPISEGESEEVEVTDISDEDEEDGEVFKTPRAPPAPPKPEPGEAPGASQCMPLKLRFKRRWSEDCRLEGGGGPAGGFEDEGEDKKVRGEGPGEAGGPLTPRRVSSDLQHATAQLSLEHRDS
The following applies: protein: recombinant; tags: N-terminal GST; dsDNA, one strand shown. In a few lines:
as §1

The target in experiment [12] is T7, ETV3L (Homo sapiens, UniProt Q6ZN32 1-361).
T7 sequence: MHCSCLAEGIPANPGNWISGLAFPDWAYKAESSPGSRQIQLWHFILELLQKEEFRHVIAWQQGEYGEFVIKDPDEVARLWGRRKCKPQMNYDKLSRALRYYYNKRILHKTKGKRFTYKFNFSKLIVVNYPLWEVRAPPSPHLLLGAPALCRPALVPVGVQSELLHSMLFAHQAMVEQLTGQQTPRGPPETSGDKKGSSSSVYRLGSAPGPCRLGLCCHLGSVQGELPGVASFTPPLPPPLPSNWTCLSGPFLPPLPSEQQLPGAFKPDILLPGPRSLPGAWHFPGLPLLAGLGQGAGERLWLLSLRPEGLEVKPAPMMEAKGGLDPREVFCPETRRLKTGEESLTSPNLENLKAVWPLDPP
Conditions: protein: recombinant; tags: N-terminal GST; dsDNA, one strand shown. The gist of the method: as §1

The target of experiment [13] is T8, ETS2 (Homo sapiens, UniProt P15036 1-469).
T8 sequence: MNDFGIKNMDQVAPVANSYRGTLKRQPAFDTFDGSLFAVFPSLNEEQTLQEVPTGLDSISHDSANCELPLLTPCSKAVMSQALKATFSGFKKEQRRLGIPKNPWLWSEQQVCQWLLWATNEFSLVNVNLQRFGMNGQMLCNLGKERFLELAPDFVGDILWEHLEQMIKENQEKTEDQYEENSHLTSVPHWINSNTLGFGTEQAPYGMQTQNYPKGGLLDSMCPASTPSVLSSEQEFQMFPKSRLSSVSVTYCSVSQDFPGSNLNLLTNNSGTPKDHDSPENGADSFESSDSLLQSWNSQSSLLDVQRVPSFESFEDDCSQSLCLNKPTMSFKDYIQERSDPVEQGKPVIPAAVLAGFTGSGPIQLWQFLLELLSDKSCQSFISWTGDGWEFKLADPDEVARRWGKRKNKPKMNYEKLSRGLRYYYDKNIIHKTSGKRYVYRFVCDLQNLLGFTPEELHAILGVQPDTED
The following applies: protein: recombinant; tags: N-terminal GST; dsDNA, one strand shown. The gist of the method:
as §1

Experiment [14] addresses T9, SPDEF (Homo sapiens, UniProt O95238 1-335).
T9 sequence: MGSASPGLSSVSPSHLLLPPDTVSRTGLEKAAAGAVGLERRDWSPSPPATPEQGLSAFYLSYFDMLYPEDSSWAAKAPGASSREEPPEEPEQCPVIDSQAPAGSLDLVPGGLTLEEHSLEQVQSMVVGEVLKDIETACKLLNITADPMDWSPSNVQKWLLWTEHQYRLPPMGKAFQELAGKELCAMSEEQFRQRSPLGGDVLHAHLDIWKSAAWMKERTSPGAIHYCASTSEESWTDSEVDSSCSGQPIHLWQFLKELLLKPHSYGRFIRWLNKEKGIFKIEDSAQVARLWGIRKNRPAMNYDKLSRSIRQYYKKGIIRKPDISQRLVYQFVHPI
The following applies: protein: recombinant; tags: N-terminal GST; dsDNA, one strand shown. In a few lines:
as §1

Experiment [15] addresses T10, ETV7 (Homo sapiens, UniProt Q9Y603 1-341).
T10 sequence: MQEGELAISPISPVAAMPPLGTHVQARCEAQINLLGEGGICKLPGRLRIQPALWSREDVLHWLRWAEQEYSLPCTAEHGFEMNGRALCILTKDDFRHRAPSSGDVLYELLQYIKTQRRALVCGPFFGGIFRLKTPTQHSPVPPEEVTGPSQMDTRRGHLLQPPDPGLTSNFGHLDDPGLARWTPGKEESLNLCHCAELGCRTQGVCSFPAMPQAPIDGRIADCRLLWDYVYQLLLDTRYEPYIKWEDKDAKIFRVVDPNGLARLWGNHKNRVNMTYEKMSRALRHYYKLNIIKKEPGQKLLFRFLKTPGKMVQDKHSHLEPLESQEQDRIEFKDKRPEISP
The following applies: protein: recombinant; tags: N-terminal GST; dsDNA, one strand shown. In a few lines: as §1

The target in experiment [16] is T11, ELF5 (Homo sapiens, UniProt Q9UKW6-2 1-255).
T11 sequence: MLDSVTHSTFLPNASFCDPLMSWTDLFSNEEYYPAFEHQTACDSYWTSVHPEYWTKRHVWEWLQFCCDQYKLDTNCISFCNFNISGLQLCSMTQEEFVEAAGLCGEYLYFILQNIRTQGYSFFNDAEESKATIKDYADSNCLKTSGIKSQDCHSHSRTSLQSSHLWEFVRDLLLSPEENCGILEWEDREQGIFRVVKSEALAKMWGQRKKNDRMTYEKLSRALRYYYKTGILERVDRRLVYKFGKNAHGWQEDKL
Conditions: protein: recombinant; tags: N-terminal GST; dsDNA, one strand shown. The gist of the method:
as §1

Experiment [17] has as its target T12, ETV3 (Homo sapiens, UniProt P41162-2 1-143).
T12 sequence: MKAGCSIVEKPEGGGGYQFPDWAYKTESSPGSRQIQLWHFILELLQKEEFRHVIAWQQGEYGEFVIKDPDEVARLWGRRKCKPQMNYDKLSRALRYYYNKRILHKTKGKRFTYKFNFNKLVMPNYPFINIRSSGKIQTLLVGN
Conditions: protein: recombinant; tags: N-terminal GST; dsDNA, one strand shown. The gist of the method: as §1

Experiment [18] concerns the target ETV6 (Homo sapiens, UniProt P41212 1-452). The following applies: protein: recombinant; tags: N-terminal GST; dsDNA, one strand shown. The gist of the method:
as §1

Chain of HSF1 (Q00613 whole entry): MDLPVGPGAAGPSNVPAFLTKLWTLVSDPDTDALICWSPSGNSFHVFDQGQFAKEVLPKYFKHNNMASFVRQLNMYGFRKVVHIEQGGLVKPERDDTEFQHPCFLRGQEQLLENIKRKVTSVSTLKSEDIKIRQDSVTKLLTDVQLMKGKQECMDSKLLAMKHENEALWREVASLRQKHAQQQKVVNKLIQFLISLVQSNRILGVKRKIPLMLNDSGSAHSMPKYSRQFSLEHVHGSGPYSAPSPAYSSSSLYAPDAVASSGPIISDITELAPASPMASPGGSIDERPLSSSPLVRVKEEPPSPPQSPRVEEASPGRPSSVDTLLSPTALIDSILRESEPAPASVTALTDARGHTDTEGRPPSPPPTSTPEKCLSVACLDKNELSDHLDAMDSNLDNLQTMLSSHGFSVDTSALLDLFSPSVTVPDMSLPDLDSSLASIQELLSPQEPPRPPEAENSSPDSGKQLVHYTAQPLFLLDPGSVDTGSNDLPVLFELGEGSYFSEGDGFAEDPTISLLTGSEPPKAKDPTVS
Chain of ETV5 (P41161 whole entry): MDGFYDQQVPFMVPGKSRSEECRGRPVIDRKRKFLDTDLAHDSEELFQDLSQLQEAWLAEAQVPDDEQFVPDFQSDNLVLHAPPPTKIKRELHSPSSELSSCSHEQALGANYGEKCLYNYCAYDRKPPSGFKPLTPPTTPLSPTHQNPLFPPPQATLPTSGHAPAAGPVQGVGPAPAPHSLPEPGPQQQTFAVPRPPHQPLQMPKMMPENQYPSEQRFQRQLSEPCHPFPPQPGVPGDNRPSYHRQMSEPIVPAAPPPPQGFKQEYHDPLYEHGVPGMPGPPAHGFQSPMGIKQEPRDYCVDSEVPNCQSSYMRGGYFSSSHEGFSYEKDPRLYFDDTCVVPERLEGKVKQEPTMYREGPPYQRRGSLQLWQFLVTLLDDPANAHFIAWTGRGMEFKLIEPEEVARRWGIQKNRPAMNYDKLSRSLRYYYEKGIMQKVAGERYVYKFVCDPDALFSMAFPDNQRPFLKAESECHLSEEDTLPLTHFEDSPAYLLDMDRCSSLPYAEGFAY
Chain of ETV1 (P50549 whole entry): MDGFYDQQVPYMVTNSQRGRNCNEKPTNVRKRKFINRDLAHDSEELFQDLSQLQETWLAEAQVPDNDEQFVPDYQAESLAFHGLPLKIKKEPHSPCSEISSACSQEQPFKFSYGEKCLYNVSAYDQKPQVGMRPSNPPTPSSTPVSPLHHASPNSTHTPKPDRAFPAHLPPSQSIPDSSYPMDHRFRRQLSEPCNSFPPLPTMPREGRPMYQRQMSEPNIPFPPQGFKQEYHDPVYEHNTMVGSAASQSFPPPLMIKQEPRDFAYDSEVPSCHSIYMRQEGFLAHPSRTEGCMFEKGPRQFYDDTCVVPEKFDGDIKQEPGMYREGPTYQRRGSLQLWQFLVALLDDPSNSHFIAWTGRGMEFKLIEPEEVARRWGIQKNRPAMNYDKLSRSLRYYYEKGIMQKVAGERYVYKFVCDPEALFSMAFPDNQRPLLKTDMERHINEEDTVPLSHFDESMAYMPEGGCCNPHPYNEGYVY
Chain of ELF4 (Q99607 whole entry): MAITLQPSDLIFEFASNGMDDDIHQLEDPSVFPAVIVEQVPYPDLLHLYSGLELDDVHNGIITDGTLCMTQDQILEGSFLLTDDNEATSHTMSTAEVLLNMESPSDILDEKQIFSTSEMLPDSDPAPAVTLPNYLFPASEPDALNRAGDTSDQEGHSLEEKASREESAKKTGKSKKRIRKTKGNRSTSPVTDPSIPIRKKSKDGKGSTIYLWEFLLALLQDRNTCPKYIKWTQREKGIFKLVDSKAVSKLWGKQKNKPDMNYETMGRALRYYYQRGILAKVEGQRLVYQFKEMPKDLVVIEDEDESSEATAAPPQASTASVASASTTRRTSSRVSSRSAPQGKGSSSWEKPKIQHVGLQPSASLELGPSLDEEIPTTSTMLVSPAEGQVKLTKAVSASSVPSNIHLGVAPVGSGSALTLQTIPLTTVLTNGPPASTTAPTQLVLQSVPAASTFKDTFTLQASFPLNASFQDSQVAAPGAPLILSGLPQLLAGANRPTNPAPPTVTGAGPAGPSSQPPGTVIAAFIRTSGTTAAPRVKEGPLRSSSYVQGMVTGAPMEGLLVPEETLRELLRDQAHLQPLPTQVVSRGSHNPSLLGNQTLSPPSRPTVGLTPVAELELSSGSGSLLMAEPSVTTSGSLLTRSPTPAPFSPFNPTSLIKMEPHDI
Chain of ETV6 (P41212 whole entry): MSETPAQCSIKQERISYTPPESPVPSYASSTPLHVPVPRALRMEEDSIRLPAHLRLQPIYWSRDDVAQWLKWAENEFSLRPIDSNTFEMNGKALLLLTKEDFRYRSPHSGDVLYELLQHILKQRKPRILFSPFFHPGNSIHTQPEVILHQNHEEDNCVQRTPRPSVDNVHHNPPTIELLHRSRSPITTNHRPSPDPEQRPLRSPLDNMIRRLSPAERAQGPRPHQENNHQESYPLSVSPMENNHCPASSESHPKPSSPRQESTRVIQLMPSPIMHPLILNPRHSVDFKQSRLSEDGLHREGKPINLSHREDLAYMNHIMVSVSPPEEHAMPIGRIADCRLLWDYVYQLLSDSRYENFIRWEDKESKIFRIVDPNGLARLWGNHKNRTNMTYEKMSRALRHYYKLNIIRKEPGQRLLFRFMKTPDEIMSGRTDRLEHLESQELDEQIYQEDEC

For TCGACC, the binding signal was 1.32 fold enrichment (6-mer frequency, TF over GST control) in [1]; 1.27 fold enrichment (6-mer frequency, TF over GST control) in [2]; 1.23 fold enrichment (6-mer frequency, TF over GST control) in [3]; 1.17 fold enrichment (6-mer frequency, TF over GST control) in experiment [4]; 1.39 fold enrichment (6-mer frequency, TF over GST control) in [5]; 1.11 fold enrichment (6-mer frequency, TF over GST control) in experiment [6]. The binding signal in experiment [7] is 1.35 fold enrichment (6-mer frequency, TF over GST control); in experiment [8] it was 1.23 fold enrichment (6-mer frequency, TF over GST control); in experiment [9], 1.11 fold enrichment (6-mer frequency, TF over GST control); in [10], 1.25 fold enrichment (6-mer frequency, TF over GST control); in [11] it was 1.31 fold enrichment (6-mer frequency, TF over GST control); in experiment [12], 1.33 fold enrichment (6-mer frequency, TF over GST control). The binding signal in experiment [13] is 1.24 fold enrichment (6-mer frequency, TF over GST control); in experiment [14] it was 1.37 fold enrichment (6-mer frequency, TF over GST control); in [15], 1.21 fold enrichment (6-mer frequency, TF over GST control); in experiment [16], 1.28 fold enrichment (6-mer frequency, TF over GST control); in experiment [17], 1.27 fold enrichment (6-mer frequency, TF over GST control); in experiment [18] it was 1.3 fold enrichment (6-mer frequency, TF over GST control).
